Bioassay records from PubChem BioAssay.
MITF TRPM1 HTS: MITF TRPM1 promoter activation in melanoma cells. SK-MEL-5 TRPM1-promoter luciferase, 24 h; % of positive control, neutral wells = 0. activation, % at 12.5 µM. 300,000 tested, 0.75% active. AID 588334;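 active = mean activation of at least 80% with every replicate also reaching 80%; inconclusive = mean reaches 80% but some replicate falls short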;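 also: 0% = neutral control wells and 100% = parthenolide positive control wells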
TROY NFkB inh: inhibitors of TROY-dependent NF-kB signaling | AID 1347056 | Q293 LMP1-TROYcd NF-kB luciferase reporter, 4 h | 360,000 tested, 0.98% active | inhibition, % at 10 µM;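 active = compounds whose plate-normalised and pattern-corrected inhibition of the luciferase reporter signal at the single screening dose is 50% or more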
TWEAK-Fn14 inh: blocks TWEAK-Fn14 interaction in a reporter cell assay | TWEAK-stimulated Fn14 reporter cells, luciferase luminescence, 8 h | 360,000 tested, 2% active | inhibition, % at 10 µM; in the data active = inhibition above about 50%
MITF TRPM1 inh: inhibitors of MITF-driven TRPM1 promoter in melanoma cells | SK-MEL-5 TRPM1 promoter luciferase, 24 h | inhibition, % at 12.5 µM | 330,000 tested, 0.83% active;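 active = mean inhibition across replicates of 60% or more, whatever share of single replicates reaches that level; inconclusive = some that reach 60%, reason not given; inactive = mean inhibition across replicates below 60%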
EBV LMP1 NFkB: Epstein-Barr LMP1 NF-kappaB reporter inhibition; LMP1-induced NF-kappaB luciferase reporter cells, luminescence; inhibition, % at 12.5 µM; 350,000 tested, 0.69% active; AID 504558; in the data active = inhibition above about 41%; inconclusive = no clear call, values can overlap the other calls;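 also: 0% = neutral control wells and 100% = reference inhibitor control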
LGR2 inh: blocks bursicon-induced cAMP signaling via Drosophila LGR2; HEK293 LGR2, CRE-luciferase, bursicon-stimulated, 4 h; inhibition, % at 9.99 µM; 380,000 tested, 0.35% active; AID 720647;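 active = drop in luminescence signal, shown as inhibition above about 50% in the replicate tests, limit read from the data, passing the limit was not always enough; inconclusive = probably only some replicates passing the limit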;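 also: agonist challenge used bursicon conditioned medium at about half maximal strength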
Starred values were filed as active, the others as inactive; ? = inconclusive; nt = no result given; ! = not confirmed by another sample. An excerpt weighted towards active compounds, which were near 3% of everything screened.

SMILES	MITF TRPM1 HTS	TROY NFkB inh	TWEAK-Fn14 inh	MITF TRPM1 inh	EBV LMP1 NFkB	LGR2 inh
Cc1ccc2[nH]c3c(c2c1)CCCC3C(N)=O (stereo not given)	0	-66	8	-2	-4	nt
O=C(Nc1cccc(O)c1)c1cc(-c2cccs2)on1	88*	7	69*	-88	4	26
CN(C)c1ccc(/C=N/Nc2cccc(C(=O)O)c2)cc1	-81	-60	-14	84*	61*	87*
COc1ccc(CCNC(=O)c2ccc3ccccc3n2)cc1OC	-2	-8	-3	3	18	nt
CO[C@H]1CN(C)C(=O)c2ccc(NC(C)=O)cc2OC[C@H](C)N(CCc2ccccc2)C[C@@H]1C	nt	nt	nt	nt	nt	21
CC1(C)c2[nH]c3ccccc3c2C[C@H]2C(=O)N(Cc3cccc(F)c3)C(=O)N21	-36	29	51*	35	-13	-14
CN1C(=O)c2cc(NS(=O)(=O)c3ccc(F)cc3)ccc2OC[C@H]2O[C@@H](CC(=O)O)CC[C@@H]21	nt	nt	nt	nt	nt	-4
O=C(NCCS(=O)(=O)NCCc1ccccc1)c1ccc2c(c1)OCO2	108*	-35	-7	-103	-26	2
CS(=O)(=O)c1ccc(C(=O)OCc2nnc(-c3ccccc3)o2)cc1[N+](=O)[O-]	-47	66*	66*	48	-5	?
COc1cc(OC)cc(C(=O)NCC(=O)OCC(=O)Nc2ncc(Cl)cc2Cl)c1	-4	1	-11	7	2	-33
Cc1ccc(C(=O)Nc2nc3ccc(S(C)(=O)=O)cc3s2)s1	30	-25	6	-28	-5	nt
C[C@H](CO)N1C[C@H](C)[C@H](CN(C)S(=O)(=O)c2ccc(F)cc2)Oc2ccc(NS(=O)(=O)c3ccccc3)cc2CC1=O	nt	nt	nt	nt	nt	12
CNC(=O)c1cc2c(s1)CCCCCC2	8	-6	9	-11	3	nt
Cc1cccc(C(=O)OCC(=O)c2c(C)[nH]c3ccccc23)c1O	82*	-48	-17	-81	-35	-64
COc1cc(Nc2ccccn2)cc(C(=O)Nc2cccc(C(F)(F)F)c2)c1	-15	17	50*!	14	-2	6
O=C(CSc1nnnn1-c1ccccc1)Nc1nsc(-c2ccc(Cl)cc2)n1	-4	-1	-3	5	76*	nt
C[C@@H]1CN([C@@H](C)CO)C(=O)c2cccc(NC(=O)Nc3cccc4ccccc34)c2O[C@H]1CN(C)S(=O)(=O)c1cn(C)cn1	nt	nt	nt	nt	nt	6
CCN1[C@@H]2c3ccc(-c4cccc(F)c4)c(=O)n3C[C@H]1[C@H](CO)[C@H]2C(=O)NCC1CC1	nt	nt	nt	nt	nt	2
COc1ccc(-c2nc(C)ncc2-c2ccc(Cl)cc2)c(O)c1	4	1	-2	-2	8	-17
S=C(Nc1ccccc1)N1CCN(C2CCCCC2)CC1	nt	60*	32	2	-7	nt
N=c1c(C(=O)NC2CCCCC2)cc2c(=O)n3ccccc3nc2n1Cc1ccco1	3	19	85*	-5	5	5
Cc1ccc(C(=O)N2CCN(c3ccc(NC(=O)c4ccc5c(c4)OCCO5)cc3)CC2)cc1	-46	57*	76*	47	19	-18
O=C(CN1C(=O)CCC1=O)NNc1ccc2ccccc2c1	-18	67*	70*	19	-15	-5
CC(=O)c1ccc(NC(=O)Nc2ccc3c(c2)N(C)C(=O)CS3)cc1	nt	32	72*	-16	3	nt
O=C(CCCc1nc(-c2ccccc2Cl)no1)NC1CCCC1	-75	52*	92*	76*	23	-14
SMILES	MITF TRPM1 HTS	TROY NFkB inh	TWEAK-Fn14 inh	MITF TRPM1 inh	EBV LMP1 NFkB	LGR2 inh
Cc1c2ccccc2cc[n+]1CCCS(=O)(=O)[O-]	3	14	13	-2	8	-2
O=C(C[C@@H]1CC[C@H](NC(=O)c2ccc3c(c2)OCO3)[C@H](CO)O1)NC1Cc2ccccc2C1	nt	nt	nt	nt	nt	-1
C=C1C(=O)[C@@]23[C@H](O)C[C@@H]4C(C)(C)CC[C@H](O)[C@]4(C)[C@@H]2C[C@H](O)[C@@H]1[C@H]3O	-39	10	60*	42	-13	35
Cc1noc(C)c1NC(=O)N(C)C[C@H]1Oc2ccc(NC(=O)CCN3CCOCC3)cc2CC(=O)N([C@H](C)CO)C[C@@H]1C	nt	nt	nt	nt	nt	28
CC(C)CC#Cc1ccc2c(c1)O[C@@H](CN(C)CC1CCOCC1)[C@H](C)CN([C@H](C)CO)S2(=O)=O	nt	nt	nt	nt	nt	-3
Oc1cccc(C(Nc2nccs2)c2ccc3cccnc3c2O)c1 (stereo not given)	-45	12	12	48	51*	36
CN(Cc1ccccc1)c1nc(N)c([N+](=O)[O-])c(NCc2ccccc2)n1	1	26	-23	-3	72*	10
Cc1noc(C)c1NC(=O)Nc1cccc2c1O[C@@H](CN(C)Cc1ccc(C(=O)O)cc1)[C@H](C)CN([C@H](C)CO)C2=O	nt	nt	nt	nt	nt	7
CCCNC(=O)CSCc1nc(-c2ccc(SC)cc2)oc1C	20	-19	-4	-14	3	-16
O=C(c1cc2nc(-c3ccc(F)cc3)cc(C(F)(F)F)n2n1)N1CCCCC1c1cccnc1 (stereo not given)	-39	45	61*	39	5	12
CN1CCN(C(=O)c2ccc(S(=O)(=O)N(C)c3ccccc3)cc2)CC1	nt	-10	-1	nt	12	7
Cc1nn(-c2ccccc2)c(C)c1C(=O)NCCc1ccccc1	88*	-55	-12	-88	-13	7
COc1ccc(C(=O)NN(C)c2nc(C(F)(F)F)nc3ccccc23)cc1	-40	55*	52*	41	9	-7
COc1ccc(-c2c[n+]3c4n2CCCCC4=C(c2ccc(Br)cc2)C3)cc1	-77	8	7	76*	4	-18
C/C(N)=C(/C#N)C(=O)CSc1nnc(-c2ccc3c(c2)OCO3)o1	-23	45	83*	20	16	8
N#C[C@@H]1[C@@H](c2ccccc2)[C@@H](CO)N1C(=O)c1ccc2c(c1)OCO2	nt	nt	nt	nt	nt	-4
COc1ccccc1-c1c(C)oc2c(CN3CCN(C)CC3)c(O)ccc2c1=O	-4	-1	-5	6	-4	nt
Cc1ccc2c(c1)COc1c3ccc(C(=O)NCC4CC4)cc3nn1-2	78	-50	-9	-75	-24	-54
COc1ccc(C(=O)Nc2ccc3c(c2)C(=O)N(C)C[C@H](OC)[C@@H](C)CN[C@@H](C)CO3)cc1	nt	nt	nt	nt	nt	-5
O=C(N/N=C/c1c[nH]c2ccccc12)c1[nH]c2ccc(Br)cc2c1-c1ccccc1	-61	36	43	?	7	9
N#C/C(=C\Nc1ccccc1O)c1nc2ccccc2o1	-6	52*	43	7	-1	37
O=C(C[C@@H]1C=C[C@H](NS(=O)(=O)c2ccccc2F)[C@H](CO)O1)NCCCN1CCOCC1	nt	nt	nt	nt	nt	-1
CC(C)(C)N=C1NC(=NC(C)(C)C)c2ccccc21	1	-23	53*	-3	-1	13
